# FAS-TE inh = inhibitors of human fatty acid synthase thioesterase domain | hit rate 0.67% among 360,000 | inhibition, % at 15 µM | recombinant FAS-TE, OMFH fluorogenic substrate, fluorescence endpoint;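 active = compounds whose normalised, plate-corrected inhibition of enzyme fluorescence in the single-dose primary screen is 50% or more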;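 note: 0% = DMSO with enzyme and 100% = substrate without enzyme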
# Target sequence (P49327 whole entry, looked up, the tested form may be a part): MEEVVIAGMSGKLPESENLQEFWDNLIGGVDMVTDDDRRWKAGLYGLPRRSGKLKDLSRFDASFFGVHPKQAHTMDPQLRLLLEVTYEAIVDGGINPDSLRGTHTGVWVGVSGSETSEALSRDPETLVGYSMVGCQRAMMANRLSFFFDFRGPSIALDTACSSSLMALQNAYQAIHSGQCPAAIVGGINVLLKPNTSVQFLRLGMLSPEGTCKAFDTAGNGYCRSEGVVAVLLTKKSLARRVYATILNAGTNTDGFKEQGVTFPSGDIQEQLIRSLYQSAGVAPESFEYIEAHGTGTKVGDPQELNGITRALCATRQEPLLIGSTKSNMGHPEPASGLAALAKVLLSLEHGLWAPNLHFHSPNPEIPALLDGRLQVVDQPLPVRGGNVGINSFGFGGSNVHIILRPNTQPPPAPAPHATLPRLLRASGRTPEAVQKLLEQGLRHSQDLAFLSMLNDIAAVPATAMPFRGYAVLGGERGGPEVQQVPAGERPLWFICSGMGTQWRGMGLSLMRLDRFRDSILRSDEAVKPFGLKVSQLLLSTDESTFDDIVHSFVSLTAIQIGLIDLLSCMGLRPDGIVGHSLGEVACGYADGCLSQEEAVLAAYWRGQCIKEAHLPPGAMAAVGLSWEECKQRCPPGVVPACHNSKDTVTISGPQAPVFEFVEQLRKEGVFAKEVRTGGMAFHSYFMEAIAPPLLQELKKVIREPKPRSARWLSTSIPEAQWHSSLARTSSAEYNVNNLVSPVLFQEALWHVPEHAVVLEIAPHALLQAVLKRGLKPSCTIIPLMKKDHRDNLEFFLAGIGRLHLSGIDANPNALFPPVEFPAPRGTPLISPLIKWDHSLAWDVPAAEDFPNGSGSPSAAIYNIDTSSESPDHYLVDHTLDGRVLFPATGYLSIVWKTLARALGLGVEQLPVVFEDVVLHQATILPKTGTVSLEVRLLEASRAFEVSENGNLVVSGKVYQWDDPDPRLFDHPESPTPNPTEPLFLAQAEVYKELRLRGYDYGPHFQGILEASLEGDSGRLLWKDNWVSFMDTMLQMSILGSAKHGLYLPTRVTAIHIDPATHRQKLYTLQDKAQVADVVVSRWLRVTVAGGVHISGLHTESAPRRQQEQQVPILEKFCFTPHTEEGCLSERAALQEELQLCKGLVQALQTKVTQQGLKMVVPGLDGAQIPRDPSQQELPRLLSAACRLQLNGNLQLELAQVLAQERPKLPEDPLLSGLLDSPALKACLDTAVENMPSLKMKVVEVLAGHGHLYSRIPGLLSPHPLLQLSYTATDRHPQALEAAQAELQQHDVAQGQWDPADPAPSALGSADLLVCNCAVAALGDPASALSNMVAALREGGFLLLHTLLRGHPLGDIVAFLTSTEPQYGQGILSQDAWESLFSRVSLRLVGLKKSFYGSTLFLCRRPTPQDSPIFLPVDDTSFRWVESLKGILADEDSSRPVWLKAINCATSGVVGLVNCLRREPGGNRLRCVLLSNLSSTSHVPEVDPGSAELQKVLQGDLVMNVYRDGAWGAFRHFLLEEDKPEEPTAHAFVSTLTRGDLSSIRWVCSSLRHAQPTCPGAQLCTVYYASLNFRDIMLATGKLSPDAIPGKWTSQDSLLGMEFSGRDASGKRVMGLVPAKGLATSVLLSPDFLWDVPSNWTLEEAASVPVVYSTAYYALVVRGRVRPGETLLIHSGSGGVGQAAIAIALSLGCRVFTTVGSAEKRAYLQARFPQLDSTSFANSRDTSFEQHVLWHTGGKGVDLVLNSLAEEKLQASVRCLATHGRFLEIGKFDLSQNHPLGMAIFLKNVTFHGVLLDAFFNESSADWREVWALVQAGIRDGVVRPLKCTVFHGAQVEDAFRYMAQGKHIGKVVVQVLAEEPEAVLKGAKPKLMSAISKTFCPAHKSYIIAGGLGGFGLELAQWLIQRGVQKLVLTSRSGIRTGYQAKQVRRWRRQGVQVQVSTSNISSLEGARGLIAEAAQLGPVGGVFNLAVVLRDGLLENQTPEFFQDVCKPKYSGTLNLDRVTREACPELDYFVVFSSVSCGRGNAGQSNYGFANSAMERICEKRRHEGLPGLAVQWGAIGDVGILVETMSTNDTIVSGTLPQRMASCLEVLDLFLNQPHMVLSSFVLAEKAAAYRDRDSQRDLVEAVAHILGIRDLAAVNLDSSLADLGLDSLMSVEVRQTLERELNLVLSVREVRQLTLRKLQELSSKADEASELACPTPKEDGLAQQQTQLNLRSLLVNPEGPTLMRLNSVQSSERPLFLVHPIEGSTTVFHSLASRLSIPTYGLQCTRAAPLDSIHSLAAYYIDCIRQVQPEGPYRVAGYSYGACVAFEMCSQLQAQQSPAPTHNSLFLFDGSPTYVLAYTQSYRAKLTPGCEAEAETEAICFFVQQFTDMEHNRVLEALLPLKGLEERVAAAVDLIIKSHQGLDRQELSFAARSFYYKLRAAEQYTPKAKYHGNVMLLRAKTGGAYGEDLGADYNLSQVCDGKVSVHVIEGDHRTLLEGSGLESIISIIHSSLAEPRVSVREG
# GRIN3A LBD mod = modulates the human NR3A ligand-binding domain | AID 1259313 | Tm shift relative to glycine control, % at 25 µM | NR3A LBD differential scanning fluorimetry, Tm shift; 0% = protein alone, 100% = glycine-bound protein | hit rate 2.5% among 340,000;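 active = melting temperature shift of at least 10% of the positive control shift, at one fixed dose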
# rCAG binder = binds r(CAG) RNA repeats | r(CAG) RNA repeat, TO-PRO-1 dye displacement fluorescence | inhibition, % at 3 µM | hit rate 1.3% among 370,000 | AID 651821;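 active = inhibition above the plate cutoff, the mean of all test compounds on that plate plus 3 SD, cut at about 35% in these data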;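 note: 0% = DMSO alone and 100% = 100 µM mitoxantrone as full dye displacement; higher means more dye released from RNA so lower well fluorescence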
# NadD inh = blocks S. aureus nicotinate mononucleotide adenylyltransferase | AID 602399 | hit rate 0.78% among 360,000 | purified NadD enzyme, colorimetric absorbance read-out | inhibition, % at 20 µM; in the data active = inhibition above about 26%
# Numbers without * were called inactive; · = no result shown. Hits are enriched below; roughly 4.3% of the tested compounds scored in any of these assays.
SMILES,FAS-TE inh,GRIN3A LBD mod,rCAG binder,NadD inh
COc1ccc(-c2cc(C(=O)OCC(=O)Nc3ccc4c(c3)OCO4)c3ccccc3n2)cc1,31,15*,14,25
C#CCOCCOCCOCCNc1nc(N2CCN(C(=O)CCCCCCCCCCNC(=O)[C@@H](CCSC)n3cc(CCO)nn3)CC2)nc(N2CCN(C(=O)CCCCCCCCCCNC(=O)[C@H](CCCN=C(N)N)n3cc(C[C@@H](C)CC)nn3)CC2)n1,-145,-19,·,71*
CC[C@H](CCCc1ccc(F)cc1)CN(Cc1ccc(OC)cc1)S(=O)(=O)c1ccc(C)cc1,·,·,4,·
COc1cccc(CNc2ncnc3cc(Cl)ccc23)c1,-7,1,-7,-3
Cc1ccc(N=C2NC(=O)/C(=C/c3cn(C)c4ccccc34)S2)cc1C,23,32*,16,34*
CSc1cccc(NC(=O)NCc2cccc(CNC(=O)Nc3cccc(SC)c3)c2)c1,25,16*,12,1
CC1(C)CC(=O)C2=C(C1)NC(SCC(N)=O)=C(C#N)C21CCCCC1,5,16*,2,2
O=C(NC(=S)NCc1ccccc1)C1CCCCC1,12,18*,-5,-5
CCCCCCCCN1C(=O)[C@@H](CC(=O)NCCc2ccccc2OC)C[C@@]2(C(=O)OC)C1=C[C@H](C(C)C)O[C@@H]2C1CC1,·,·,11,·
COC(=O)C1CCCN(C(=O)C(Cc2ccc3c(c2)OCO3)NC(C)=O)C1 (stereo unspecified),·,·,1,·
CC1CCN(CC(=O)Nc2ccc(S(=O)(=O)N3CCC(C)CC3)cc2)CC1,8,-3,-7,-6
Cc1ccc(/C=C2\SC(=S)N(CCCC(=O)Nc3nccs3)C2=O)cc1,-4,10*,2,7
Fc1cccc(C2NN=C(c3ccccc3)S2)c1 (stereo unspecified),3,34*,-6,-1
COC(=O)c1cc2c(c3c4cc(F)ccc4n(S(=O)(=O)c4cccc(C)c4)c13)C(=O)N(Cc1ccc(N(C)C)cc1)C2,·,·,11,·
COC(=O)c1sccc1NC(=O)c1cccnc1,-9,669*,1,0
C#CCOCCOCCOCCNc1nc(N2CCN(C(=O)CCCCCCCCCCNC(=O)[C@H](CCCCN)n3cc(C)nn3)CC2)nc(N2CCN(C(=O)CCCCCCCCCCNC(=O)[C@@H]([C@H](C)O)n3cc(C)nn3)CC2)n1,-20,26*,·,10
O=C(Nc1ccc(S(=O)(=O)N2CCCCC2)cc1)c1ccc(Cl)nc1,2,24*,5,-6
COc1cc(/C=N/NC(=O)CCC(=O)Nc2ccc(Br)cc2)ccc1O,4,-5,10,-4
CC(C)C[C@H](NC(=O)c1nc[nH]c1C(=O)N[C@@H](CCCCNC(=O)OC(C)(C)C)C(=O)OC(C)(C)C)C(=O)OCc1ccccc1,20,-6,14,8
CCOC(=O)/C(C#N)=C/c1c(Oc2cc(C)cc(C)c2)nc2ccccn2c1=O,-9,15*,-1,-5
COc1ccc2c(c1)Cc1sc(NC(=O)c3cccs3)nc1-2,4,25*,33,8
Cc1ccc(C(=O)NCCSC2CCCCC2)cc1S(=O)(=O)Nc1ccccc1,30,16*,4,1
CC(=O)Nc1ccc(S(=O)(=O)NC2CC(=O)N(c3ccc4c(c3)OCCO4)C2)cc1 (stereo unspecified),-2,17*,0,3
CCN(CC)C(=O)CC[C@H]1CC[C@]2(CCCN(C(=O)C3CCCC3)C2)O1,·,·,0,·
CN(C)c1cccc(/C=C2\CC3(OC(=O)c4cccc(F)c4)CCCN2C3)c1 (stereo unspecified),·,·,3,·
SMILES,FAS-TE inh,GRIN3A LBD mod,rCAG binder,NadD inh
COC(=O)[C@H](C(C)C)N(CCCc1cn(Cc2ccccc2)nn1)S(=O)(=O)c1ccccc1Br,·,·,3,·
O=C(N/N=C/c1ccc(O)c(Br)c1)c1cc2c(ccc3ccccc32)o1,1,35*,-4,50*
CCOC(=O)C1(Cc2ccccc2)CCN(Cc2ccnc3ccccc23)CC1,·,·,-1,·
CC1(C)CC(=O)C=C(NC2CCCCCC2)C1,-6,11*,-1,-6
COC(=O)[C@]12C[C@H](CC(=O)NCc3ccc(C)o3)C(=O)N(Cc3ccc(Cl)cc3Cl)C1=C[C@H](C(C)(C)C)O[C@@H]2C,·,·,1,·
Cc1ccc(Cl)cc1-c1cc(C(=O)Nc2ccc(F)cc2)[nH]n1,15,·,4,-3
COC(=O)[C@]12C[C@H](CC(=O)N3CCN(C(=O)c4ccco4)CC3)C(=O)N(Cc3ccco3)C1=C[C@H](COCc1ccccc1)O[C@@H]2C,·,·,4,·
CCCCNC(=S)N(C)/N=C/c1c(C)[nH]c2ccccc12,-2,12*,2,-7
COc1cccc(C(=O)N[C@H](C(=O)N2CCC[C@H]2C(=O)NCCc2ccccc2Cl)C(C)C)c1,·,·,-2,·
Cc1ccc(Cn2cc(/C=N/NC(=O)Cc3nnc(NC(=O)c4ccc(C)cc4)s3)c3ccccc32)cc1,-19,13*,-1,10
COc1cc(C2C(C#N)=C(N)N(Nc3ccccc3)C3=C2C(=O)CC(C)(C)C3)ccc1OCc1ccccc1 (stereo unspecified),31,-1,12,20
O=C(NCc1ccccc1Cl)c1ccccc1Oc1ccccc1,29,11*,-8,-4
CS(=O)(=O)C1=NN2C(=N)/C(=C\c3ccc(OC(=O)c4ccco4)cc3)C(=O)N=C2S1,2,0,31,4
COc1ccc(-c2cn[nH]c2-c2ccc(OCc3ccc([N+](=O)[O-])cc3)cc2O)cc1,-5,30*,17,11
Cc1nc(NCc2ccco2)c2c3c(sc2n1)CCC3,-2,-2,0,-1
C=CCn1c(SCC(=O)c2ccc(-c3ccccc3)cc2)nnc1-c1ccc(OC)cc1,·,·,10,·
COC1=C[C@H](C(=O)NCc2ccccn2)[C@@]2(C)Cc3ccccc3[C@H]2CC1=O,·,·,6,·
O=c1/c(=C\c2cc([N+](=O)[O-])cc([N+](=O)[O-])c2O)sc2nc3ccccc3n12,16,31*,·,19
COc1cc(/C=N/NC(=O)c2nc(-c3ccccc3)n(-c3ccccc3)n2)ccc1O,-6,-2,1,13
O=C(COC(=O)c1ccccc1O)Nc1ccc2ccccc2c1,-2,15*,5,5
Cn1ccnc1CN1CCC[C@]2(CC[C@H](CCC#N)O2)C1,·,·,1,·
Cc1cc(NS(=O)(=O)c2ccc(NC(=S)NC(=O)c3ccc(Cl)cc3Cl)cc2)no1,0,2,65*,12
COc1cccc(/C=N/NC(=O)CNC(=O)COc2ccccc2)c1O,2,-1,5,0
COC(=O)[C@@H]1C[C@@]2(O)[C@H](O)[C@H](O)[C@H](O)C[C@H]2N1Cc1cc(F)ccc1F,-8,11*,2,3
Cn1c(C(=O)NCCCN2CCN(c3ccccc3F)CC2)cc2c(=O)[nH]c3ccccc3c21,1,17*,-4,3
CSc1ccc(NC(=O)Nc2ccccc2C(N)=O)cc1,1,10*,2,-8
COc1ccccc1Nc1nc(-c2cccs2)cs1,10,-11,35*,18
N#Cc1c(NC(=O)c2nc3ncccn3n2)sc2c1CCCCC2,-5,18*,5,1
